# Screening data deposited in PubChem BioAssay by National Center for Advancing Translational Sciences (NCATS).
# D2 PAM-1: positively modulates the human D2 dopamine receptor allosterically; P14416; HEK293 T-REx D2, calcium flux, EC20 dopamine potentiation; potentiation, % at 10 µM; 340,000 compounds, 0.34% hits; AID 485347;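 active means potentiation over 3 SD above the plate norm, cut at about 30% in these data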; further: 0% is about no effect
#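 Cells plated with tetracycline inducer and held overnight at 30 C; calcium dye loaded 30–90 min at room temperature; baseline taken, compound added and read 180 s; EC20 dopamine then added and read 180 s.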
# B2AR arrestin: recruits beta-arrestin to the human beta2-adrenergic receptor; P07550; beta-arrestin recruitment to beta2AR, cell-based reporter; Potency, µM (top dose mostly 46.1 µM), inactives show at the top dose activation, most hits filed as activators; 330,000 compounds, 0.02% hits; AID 492947; active means well fitted activation curve with a large enough effect; inconclusive means small, poorly fitted or top-dose-only effect;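 further: potency means the concentration at half of the fitted maximal effect; 0% = DMSO controls and full agonism = EC100 isoproterenol or metaproterenol; nearly all actives have a fitted effect of over 65% in size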
# Target sequence (P07550 whole entry, looked up): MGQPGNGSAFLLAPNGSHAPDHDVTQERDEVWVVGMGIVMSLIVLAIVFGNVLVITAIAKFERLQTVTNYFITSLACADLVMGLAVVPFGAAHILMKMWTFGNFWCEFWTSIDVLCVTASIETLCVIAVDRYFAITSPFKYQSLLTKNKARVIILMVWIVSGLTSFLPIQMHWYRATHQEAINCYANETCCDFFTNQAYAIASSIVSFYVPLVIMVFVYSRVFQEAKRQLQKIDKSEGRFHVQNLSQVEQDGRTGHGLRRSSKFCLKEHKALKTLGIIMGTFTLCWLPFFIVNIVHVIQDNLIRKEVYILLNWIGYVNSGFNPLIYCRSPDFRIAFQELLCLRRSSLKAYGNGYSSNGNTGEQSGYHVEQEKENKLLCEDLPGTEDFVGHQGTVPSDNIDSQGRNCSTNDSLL
# D2 ag-1: activates the human D2 dopamine receptor | P14416 | DiscoveRx PathHunter D2 beta-arrestin, luminescence, 90 min; 100% = 57 uM dopamine signal | activation, % (no concentration beside the values) | 360,000 compounds, 0.084% hits | AID 624465; in the data active means activation above about 40%; inconclusive means between about 15% and that limit
#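 DiscoveRx PathHunter D2 beta-arrestin cells (2,100/well) attached overnight, then compound-stimulated 90 min at 37 C in HBSS/10 mM HEPES/0.1% Tween-20 buffer; beta-galactosidase complementation read by luminescence after 1 h at ambient temperature. Dopamine 57 uM final (EC100) as control.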
# D2 PAM-2: human D2 receptor positive allosteric modulation. P14416. DiscoveRx D2 beta-arrestin cells, luminescence, 90 min; 100% = 57 uM dopamine signal. potentiation, % (test concentration not listed). 360,000 compounds, 0.23% hits. AID 624464; in the data active means potentiation above about 50%; inconclusive means mostly about 30% to 49%
#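 PathHunter D2 cells, attached overnight at 37 deg C, received compound in DMSO plus dopamine at EC20 (50 nM final) for 90 min at 37 deg C. Beta-arrestin recruitment was read as luminescence after 1 h with detection reagent at ambient temperature.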
# D2 antag: D2 dopamine receptor (human) antagonism | P14416 | HEK293 TREx D2 cells, calcium flux, dopamine EC80 | 340,000 compounds, 2% hits | AID 485344 | inhibition, % at 10 µM; in the data active means inhibition above about 30%; inactive means below that, where a call was filed; further: 0% is about no effect
#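 Overnight-induced (tetracycline, 30 C) HEK293 T-REx cells carrying force-coupled D2 receive a no-wash calcium dye, then compound, then EC80 dopamine at 180 s; signals are read kinetically throughout.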
# D2 ag-2: D2 dopamine receptor (human) agonism; P14416; HEK293 T-REx D2 cells, calcium flux agonist mode; activation, % at 2 µM; 340,000 compounds, 0.53% hits; AID 485358;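 active means activation over 3 SD above normal in the single-dose calcium agonist read, cut at about 30% in these data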; further: 0% is about no effect
#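 HEK293 Trex D2 cells, tetracycline-induced, o/n 30 C 5% CO2; no-wash Ca dye, RT 30–90 min; 10-cycle baseline, 23 nl cpd added, kinetic Ca read 180 s; agonist hits = positive Ca response.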
# Active calls of the source: *; ? = inconclusive; . = no result given; ! = not active in a repeat. The list is not random: actives were taken first. Their share in the collection is about 2.4%.
SMILES,D2 PAM-1,B2AR arrestin,D2 ag-1,D2 PAM-2,D2 antag,D2 ag-2
CC(=O)c1ccc(NC(=O)c2ccc(N3C(=O)c4cccnc4C3=O)cc2)cc1,16,-1%,-2,-12,-6,1
Cc1ccccc1CSc1nc2nc(C)c(Cc3ccccc3)c(C)n2n1,-8,.,.,.,.,0
O=C(Nc1ccc(S(=O)(=O)N2CCCCC2)cc1)c1ccc(CN2CCOCC2)cc1,42*,0%,2,-9,.,.
COc1cccc(NC(=O)CN(C)C(=O)c2ccccc2Sc2ccccc2C#N)c1,10,0%,3,-2,-14,0
CN(C)CCn1c2c(c(SCC(=O)Nc3nccs3)nc1=O)CCCC2,2,0%,-5,-32,-8,0
Cc1cccc(/C(N)=N/OC(=O)c2ccc3c(c2)OCO3)c1,5,0%,?,57*,-9,1
CCCCCc1c(C)nc(N2CCc3ccccc3C2)[nH]c1=O,-14,0%,-4,-16,32*,-2
Nc1c(C(=O)CSc2n[nH]c(-c3ccccc3Br)n2)c(=O)[nH]c(=O)n1C1CC1,-6,0%,-4,-7,-11,0
CCC(C)Sc1nc2c(c(=O)[nH]c(=O)n2C)n1CC(O)COc1ccccc1C (stereo not drawn),-6,0%,-2,-2,30*,0
O=C(Nc1ncc(Cc2ccc(F)cc2)s1)c1ccc2c(c1)CC(c1ccccc1)OC2=O (stereo not drawn),9,.,.,.,.,1
C=C(C)C(=O)Nc1cccc(C2=NOC3(C2)C[C@H](C(N)=O)N(C(=O)COc2ccc(Cl)cc2)C3)c1 (stereo partly drawn),-1,0%,2,-12,35*,0
CCC(C)C(=O)OC1CCC=C2C=CC(C)C(CCC3CC(O)CC(=O)O3)C21 (stereo not drawn),.,.,0,-18,.,.
Cc1c(/C=N\NC(=O)C2COc3ccc(C(C)(C)C)cc3O2)c2ccccc2n1C (stereo not drawn),-10,0%,45*,118*,58*,1
COc1ccc([C@@H]2C[C@H]3CN(Cc4ccccc4OC)C(=O)[C@]34CCCN24)cc1C,-2,0%,-4,-9,-3,0
COc1cccc(NCc2ccc([N+](=O)[O-])s2)c1,19,-1%,10,50*,-29,0
COc1cccc(-c2c(C(=O)N/N=C(\C)c3ccco3)nnn2-c2nonc2N)c1,9,0%,-2,-10,9,9
CCC(=O)Nc1nnc(/C=C/c2ccc(OC)cc2)s1,11,-1%,6,1,35*,0
CN1C(=O)c2oc3ccccc3c(=O)c2C1c1ccccn1 (stereo not drawn),32*,0%,1,-2,4,0
Cc1ccccc1NC(=O)c1ccno1,14,0%,0,-1,32*,0
CCCn1nc(C(=O)NCc2ccc3c(c2)OCO3)c2ccccc2c1=O,39*,0%,11,-6,5,-1
Cc1ccccc1-c1nnc(CN2CCN(C(=O)c3ccco3)CC2)o1,.,0%,5,-4,.,.
Cc1cc(C)cc(N(C(=O)c2snc(C(N)=O)c2N)C(C(=O)NCC2CCCO2)c2ccc(C)o2)c1 (stereo not drawn),-4,0%,-1,-4,-12,0
Cn1c(=O)c2ccccc2n(CC(=O)NC2CCCCC2)c1=O,-4,0%,-4,-7,18,0
C/C(CC(=O)NCc1ccco1)=N\NC(=O)Cc1ccccc1,3,-3%,-4,-16,-2,0
CCOCCCNC(=O)c1cc2c(=O)[nH]c3ccccc3c2s1,-13,3%,?,8,58*,39*
SMILES,D2 PAM-1,B2AR arrestin,D2 ag-1,D2 PAM-2,D2 antag,D2 ag-2
COc1cccc(-c2ccc(-c3noc(-c4ccccc4F)n3)c(OC)n2)c1,-22,-2%,-3,-13,40*,1
Cc1ccc(N2CCN(S(=O)(=O)c3ccc4oc(=O)ccc4c3)CC2)cc1Cl,12,-1%,-4,-4,-4,0
CCCn1c(Nc2cccc(OC)c2)nc2ccccc21,4,0%,3,-5,39*,-1
COc1cc2nc(/C=C/c3ccc(N(C)C)cc3)sc2cc1SC,-4,-1%,-3,-8,24,67*
CC(=O)c1ccc(OCC(O)CN2CCN(Cc3ccc4c(c3)OCO4)CC2)cc1 (stereo not drawn),3,0%,-2,-6,56*!,2
Clc1ccc(OCCCCN2CCc3ccccc3C2)cc1,-37,0%,-4,-8,91*,0
CCc1ccc(-c2nc(SCC(=O)NC3CCS(=O)(=O)C3)n[nH]2)cc1 (stereo not drawn),0,0%,-9,-21,-10,0
OCCN1CCN(CCCN2c3ccccc3Sc3ccc(Cl)cc32)CC1,-29,.,1,-30,86*,1
O=C(Nc1ccc(Cl)cc1)c1nc[nH]c1C(=O)NCc1ccccc1,10,0%,-4,-10,3,1
O=C(O)CN1C(=O)/C(=C/c2cccc(Cl)c2)Oc2ccccc21,3,0%,-5,-9,28,1
CC[C@H](C)C(=O)O[C@H]1CCC=C2C=C[C@H](C)[C@H](CC[C@@H]3C[C@@H](O)CC(=O)O3)[C@H]21,-6,0%,2,-10,38*!,2
Cc1cccc(OCC(=O)NCC2(N3CCN(C)CC3)CCCCC2)c1C,10,.,.,.,.,-2
CCS(=O)(=O)N1CCC2(CC1)OC(=O)C(C)=C2C(=O)NCc1cccc(Cl)c1,0,.,.,.,.,1
CN(C)c1ccc(N=Cc2cccn2C)cc1,31*,?,6,-20,-23,0
[N-]=C=C1C(=O)NC(=O)C([n+]2ccc(-c3ccncc3)cc2)C1c1ccccc1C(F)(F)F (stereo not drawn),3,2%,7,5,35*,-1
O[Si](CCCN1CCCCC1)(c1ccc(F)cc1)C1CCCCC1 (stereo not drawn),-27,3%,-3,-26,124*,1
COc1ccc(C(=O)OCC(=O)Nc2ccc([N+](=O)[O-])cc2OC)c(O)c1,5,-1%,2,4,-7,0
C/C(=N\N1CCN(Cc2ccccc2Cl)CC1)c1ccc([N+](=O)[O-])cc1,-10,0%,2,-8,-6,1
O=C1c2cccc3cccc(c23)C(=O)N1CCN1CCN(C(=S)Nc2ccccc2)CC1,-2,0%,-3,-6,0,-1
Cc1ccc(S(=O)(=O)N(CC(=O)N2CCN(c3ccc(F)cc3)CC2)C2CCCCC2)cc1,-8,0%,2,-2,6,0
